Results taken from PubChem BioAssay AID1985 (Southern Research Specialized Biocontainment Screening …, 2009).
About 1,000 (43%) of roughly 2,300 compounds were called active. The rule behind the calls is not given here. The set was probably picked from earlier hits. The list shows a part of the results. Measured potencies and affinities stand elsewhere.

Experiment: modified counter assay using GFP fluorescence, PhoP regulon inhibitor project, dose response (AID 1985)
Conditions: S. Typhi, 4 h; series mostly up to 150 µM
With CC(C)c1ccc(C2C(C#N)=C(N)Oc3c2oc(CO)cc3=O)cc1 (stereo not given) the outcome was “inactive”.
For CNS(=O)(=O)c1cc(OC)ccc1OC, the outcome was “inactive”.
In the case of C#CC[N+]1(CC#Cc2ccc(C#CC[N+]3(CC#C)CCOCC3)cc2)CCOCC1, the outcome is reported as “inactive”.
In the case of Nc1c(-c2ccccc2)sc2ccc3ccccc3[n+]12, the outcome is reported as “inactive”.
In the case of CCc1ccc(Nc2n[n+](-c3ccccc3)c(-c3c(Cl)cccc3Cl)s2)cc1, the outcome is reported as “inactive”.
In the case of COC(=O)CC1C(=O)NCCN1C(=O)CSc1nc2ccc([N+](=O)[O-])cc2s1 (stereo not given), the outcome is reported as “inactive”.
For C(=N\Nc1nc2ccccc2[nH]1)/c1ccc2ncccc2c1, the outcome was “inactive”.
In the case of O=C(O)COc1ccc(/C=C/c2nc3ccc([N+](=O)[O-])cc3s2)cc1, the outcome is reported as “inactive”.
With O=C(N/N=C/c1cccnc1)c1ccc([N+](=O)[O-])cc1Cl the outcome was “inactive”.
In the case of Cc1cccc(NC(=O)c2ccccc2Br)n1, the outcome is reported as “inactive”.
For Cc1cc(=O)n2nc(N3CCCC(C(=O)NC4CCCCC4C)C3)sc2n1 (stereo not given), the outcome was “inactive”.
In the case of COC(=O)c1ccc(Cn2cnc3ccccc3c2=O)cc1, the outcome is reported as “inactive”.
For N#CCCn1c2ccccc2c2nc3ccccc3nc21, the outcome was “inactive”.
With O=S(=O)(Nc1c(S(=O)(=O)c2ccccc2)c2nc3ccccc3nc2n1C1CCCCC1)c1ccccc1 the outcome was “inactive”.
For Cc1cccc(S(=O)(=O)c2c(N)n(/N=C/c3ccccc3)c3nc4ccccc4nc23)c1, the outcome was “inactive”.
For CCCCn1c(NS(=O)(=O)c2ccc(C)cc2)c(S(=O)(=O)c2ccccc2)c2nc3ccccc3nc21, the outcome was “inactive”.
For CCOC(=O)CSc1nc(-c2ccccc2)nc2ccccc12, the outcome was “inactive”.
For CCCCn1c(NCc2ccccc2NS(=O)(=O)c2ccc(C)cc2)nc2ccccc21, the outcome was “inactive”.
With CCC(=O)N(Cc1cc2cc(OC)ccc2[nH]c1=O)c1ccc(C)cc1C the outcome was “inactive”.
For O=C(CCS(=O)(=O)c1ccccc1)Nc1ccc2c(c1)C(=O)NC2=O, the outcome was “inactive”.
For Cc1ccc2nsnc2c1S(=O)(=O)NCc1ccc2c(c1)OCO2, the outcome was “inactive”.
For c1cncc(CSc2ccc(-c3cccs3)nn2)c1, the outcome was “inactive”.
In the case of c1ccc2c(c1)CCN(c1nc3ccccc3n3cnnc13)C2, the outcome is reported as “inactive”.
In the case of COc1ccc2c(c1OC)C(=O)N(c1ccc(C)cc1)C2=O, the outcome is reported as “inactive”.
With Cc1cc(C(F)F)n2nc(C(=O)Nc3cc(C)on3)nc2n1 the outcome was “inactive”.
For Cc1[nH]nc2c1C(C1CC=CCC1)C(C#N)=C(N)O2 (stereo not given), the outcome was “inactive”.
With CC1(C)CC(=O)C2=C(C1)N(c1ccc(F)cc1)C(=O)CC2c1ccsc1 (stereo not given) the outcome was “inactive”.
In the case of COc1ccc(-n2c3c(cc(C(=O)Nc4cccc(C)n4)c2=O)C(=O)CC(C)(C)C3)cc1, the outcome is reported as “inactive”.
With CCc1ccc(NC2=NCCCS2)cc1 the outcome was “inactive”.
In the case of CCCCN(C)C(=O)c1ccc(S(=O)(=O)N2CCOCC2)cc1, the outcome is reported as “inactive”.
For CSc1ccc(NC(=O)C(C)N2CCN(C)CC2)cc1 (stereo not given), the outcome was “inactive”.
In the case of Cc1cc(C)c2c(=O)[nH]c(SCC(=O)N3CCCCC3)nc2n1, the outcome is reported as “inactive”.
In the case of CCCCC(=O)Nc1ccc2c(c1)C(=O)NC2=O, the outcome is reported as “inactive”.
In the case of CC(C)c1c(O)nc(SCC(=O)N2CCOCC2)[nH]c1=O, the outcome is reported as “inactive”.
In the case of Nc1nc(SCC(=O)Nc2ccc3c(c2)CCC3)n[nH]1, the outcome is reported as “inactive”.
With CCCC1(c2ccccc2)NC(=O)N(CC(=O)Nc2cc(S(=O)(=O)N3CCOCC3)ccc2Cl)C1=O (stereo not given) the outcome was “inactive”.
In the case of CN1Cc2ccccc2N(CC(=O)NCc2ccccc2)C1=O, the outcome is reported as “inactive”.
With O=C(CC1(O)C(=O)Nc2ccc(Br)cc21)c1ccc2c(c1)OCO2 (stereo not given) the outcome was “inactive”.
In the case of CCOC(=O)CNC(=O)Cn1c(C)cc2ccccc2c1=O, the outcome is reported as “inactive”.
In the case of CCn1c(=N)n(CC(=O)c2ccc(OC)cc2)c2ccccc21, the outcome is reported as “inactive”.
With O=C(CN(Cc1ccco1)C(=O)CNS(=O)(=O)c1ccc(Cl)cc1)NCc1ccc(F)cc1 the outcome was “inactive”.
In the case of CCN1CCN(CC(=O)Nc2ccc(C)c(Br)c2)CC1, the outcome is reported as “inactive”.
With CS(=O)(=O)N(CCc1ccccc1)CC(=O)Nc1ccc2c(c1)OCO2 the outcome was “inactive”.
In the case of CCN(CC)CCn1nc(C)nc1-c1ccccc1O, the outcome is reported as “inactive”.
With C/C(=N\Nc1ccc(C)c(Cl)c1)c1cccnc1 the outcome was “inactive”.
With Cc1ccc(NC2=NCCCS2)cc1Cl the outcome was “inactive”.
In the case of Nc1nc(N2CCN(c3ccccn3)CC2)nc2ccccc12, the outcome is reported as “inactive”.
With CCc1nc(SCC(=O)Nc2ccc(N(C)C)cc2)c2ccccc2n1 the outcome was “inactive”.
For c1ccc2oc(-c3ccc(Nc4nc(N5CCCCC5)nc(N5CCOCC5)n4)cc3)nc2c1, the outcome was “inactive”.
With Clc1ccc(Nc2nc(C3CC3)cs2)cc1 the outcome was “inactive”.
In the case of O=C(CN1C2=NCCN2c2ccccc21)c1ccc2c(c1)OCO2, the outcome is reported as “inactive”.
In the case of CN(C)C(/C=C/Nc1ccc(F)cc1F)=C(C#N)C#N, the outcome is reported as “inactive”.
With CCOc1ccc(NC(=O)CN(C)C(=O)c2ccccc2CCc2ccccc2)cc1OCC the outcome was “inactive”.
With CC(C)CC(=O)Nc1ccc(-c2cn3cccnc3n2)cc1 the outcome was “inactive”.
For CCOc1ccc(-c2nc(N)ncc2-c2ccccc2)c(O)c1, the outcome was “inactive”.
In the case of CCOc1ccc(NC(N)=O)cc1, the outcome is reported as “inactive”.
With Cc1ccc(Cn2c(=N)c(C(=O)NCc3ccco3)cc3c(=O)n4ccccc4nc32)cc1 the outcome was “inactive”.
For CCn1cnc2cc(NCc3ccc(Br)cc3)ccc21, the outcome was “inactive”.
With NC(=O)CN1N=C(c2cc(Cl)sc2Cl)CSC1=O the outcome was “inactive”.
For CN1C(=O)c2ccc(NC(=O)C3CCCCC3)cc2C1=O, the outcome was “inactive”.
In the case of COc1ccc(C(=O)Nc2cc3c(cc2OC)CCCC3)cc1Br, the outcome is reported as “inactive”.
With CCCCN(CCCC)CCNC(=O)CSCc1ccc(C)cc1 the outcome was “inactive”.
For COCc1[nH]nc2c1C(c1ccc(OC)cc1)C(C#N)=C(N)O2 (stereo not given), the outcome was “inactive”.
With CCCCn1cnc2cc(NCc3cccc(OC)c3O)ccc21 the outcome was “inactive”.
With COc1cccc(/C=N/NC(=O)CNC(=O)CCc2ccccc2)c1O the outcome was “inactive”.
With COc1ccccc1NC(=O)Cn1cnc2c(nnn2-c2ccc(C)cc2)c1=O the outcome was “inactive”.
For COc1cccc(/C=N/NC(=O)CO/N=C(\C)c2cccs2)c1OC, the outcome was “inactive”.
With Cc1ccc(C)c2[nH]c(=O)c(CN(Cc3cccnc3)C(=S)NCc3ccco3)cc12 the outcome was “inactive”.
In the case of C=CCn1c(NC(C)c2cc(Cl)ccc2O)nc2ccccc21 (stereo not given), the outcome is reported as “inactive”.
In the case of COc1ccc(C2=NN3C(=O)c4c(ccc(OC)c4OC)C3C2)cc1 (stereo not given), the outcome is reported as “inactive”.
For O=C(NCc1cccnc1)C1c2ccccc2C(=O)N1Cc1ccccc1 (stereo not given), the outcome was “inactive”.
In the case of O=C(NCc1cccnc1)c1ccc(Cl)cc1[N+](=O)[O-], the outcome is reported as “inactive”.
For C=C(C)Cn1c(-c2ccc(OC)cc2)nc2ccccc21, the outcome was “inactive”.
In the case of COC(=O)Cn1c(=O)c(C)nc2ccccc21, the outcome is reported as “inactive”.
In the case of Clc1ccc(Cn2cc(Br)cn2)cc1Cl, the outcome is reported as “inactive”.
For COc1ccc(N2CCN(C(=O)c3cc4c(s3)-c3ccccc3S(=O)(=O)C4)CC2)cc1, the outcome was “inactive”.
For CCCC(=O)Nc1c2c(nn1-c1ccc(C)cc1C)CSC2, the outcome was “inactive”.
With CN(C)C(=O)COC(=O)/C=C/c1ccccc1[N+](=O)[O-] the outcome was “inactive”.
With Oc1ccc(C2NCc3ccccc3-n3cccc32)cc1Cl (stereo not given) the outcome was “inactive”.
With COC(=O)C(NC(C)=O)(Nc1nc2c(s1)CCCC2)C(F)(F)F (stereo not given) the outcome was “inactive”.
In the case of CCN1CCN(CCNC(=O)c2ccc(/C=C3/Sc4ccccc4N(Cc4cccc(C)c4)C3=O)cc2)CC1, the outcome is reported as “inactive”.
In the case of CCN1CCN(CCCNC(=O)c2ccc(/C=C3/Sc4ccccc4N(Cc4ccccc4F)C3=O)cc2)CC1, the outcome is reported as “inactive”.
For S=C1NCN(C2CCCCC2)CN1c1ccccc1, the outcome was “inactive”.
With CC(=O)C1C(c2ccc(OC(F)F)cc2)NC(=O)NC1(O)C(F)(F)F (stereo not given) the outcome was “inactive”.
With COc1ccc(C2C3=C(CC(C)(C)CC3=O)Nc3cc4c(cc32)OCO4)cc1 (stereo not given) the outcome was “inactive”.
For CCc1nc(C)ccc1OCC(=O)N(CC)CC, the outcome was “inactive”.
In the case of CCc1nc(C)ccc1OCC(=O)NCCCN(C)C, the outcome is reported as “inactive”.
In the case of Cc1cc(C)n(/N=C/c2cc(Cl)cc(Cl)c2O)c(=O)c1, the outcome is reported as “inactive”.
For CC1CCN(C(=O)C2CCCN(S(C)(=O)=O)C2)CC1 (stereo not given), the outcome was “inactive”.
With NC(=O)c1ccc[n+](CC(=O)c2cccc([N+](=O)[O-])c2)c1 the outcome was “inactive”.
With Cc1ccc(C(=O)Nc2ccc3c(c2)ncn3C)cc1 the outcome was “inactive”.
With COc1ccc(/C=N/NC(=O)c2cccnc2)c(C(=O)O)c1OC the outcome was “inactive”.
With COc1cccc(/C=N/NC(=O)CNC(=O)COc2cccc(C)c2)c1O the outcome was “inactive”.
For CCCC1=C(C(=O)OCC)C(c2ccc(O)cc2)n2ncnc2N1 (stereo not given), the outcome was “inactive”.
In the case of O=C(CCc1nc2ccccc2s1)NC1CCOC1=O (stereo not given), the outcome is reported as “inactive”.
With COc1ccc(CCNC(=O)CSc2ccc(-c3ccncc3)nn2)cc1 the outcome was “inactive”.
For COC(=O)c1ccc(NC(=O)CO/N=C2\CCCc3nonc32)cc1, the outcome was “inactive”.
For Cc1ccc2cc(-c3noc(C4CCCO4)n3)c(=O)[nH]c2c1 (stereo not given), the outcome was “inactive”.
In the case of CC(C)c1ccc2oc(=O)cc(CN3CCN(c4ccc(F)cc4)CC3)c2c1, the outcome is reported as “inactive”.
For Cc1ccc(NC(=O)COc2ccccc2CNC(C)(C)CC(C)(C)C)cc1, the outcome was “inactive”.
With Cc1ccc(NC(=O)Cc2ccc(F)cc2)cc1 the outcome was “inactive”.
For c1ccc2c(c1)C(=NC1CCCCC1)NC2=NC1CCCCC1, the outcome was “inactive”.
With Cc1cc(N2CCCCC2)c(F)cc1[N+](=O)[O-] the outcome was “inactive”.
With Cc1nn(-c2cc(N3CCNCC3)ccc2[N+](=O)[O-])c(=O)c2ccccc12 the outcome was “inactive”.
In the case of CCN(CC(=O)Nc1ccc(C(=O)OC)cc1)C1CCCCC1, the outcome is reported as “inactive”.
For Cc1ccc(N2C(=O)[C@@H]3[C@H](C2=O)[C@H]2C=CC=NN2[C@@H]3C(=O)Nc2ccc(Cl)cc2)cc1, the outcome was “inactive”.
For COC(=O)c1cccc(C(=O)N2CCCC(CCC(=O)N(C)CCc3ccccn3)C2)c1 (stereo not given), the outcome was “inactive”.
In the case of Clc1ccc2c(NCc3ccccn3)ccnc2c1, the outcome is reported as “inactive”.
For C[C@@H](CO)NC(=O)c1ccc2c3n(nc2c1)-c1ccc(Cl)cc1CO3, the outcome was “inactive”.
With CCCCCc1nc2c(c3c1CCCC3)CCCC2 the outcome was “inactive”.
In the case of N=C1c2ccccc2CN1c1ncccn1, the outcome is reported as “inactive”.
In the case of CCCN1CCC(NCc2cn(C)nc2-c2ccc(Oc3ccccc3)cc2)CC1, the outcome is reported as “inactive”.
With O=C(N/N=C/c1ccc(-c2ccc(Br)cc2)o1)c1ccc2c(c1)OCO2 the outcome was “inactive”.
With CN(C)CCCNC(=O)c1ccc(-c2nc(-c3ccc(Cl)cc3)cs2)cc1 the outcome was “inactive”.
With CN(C)CCNC(=O)/C(=C/c1ccc(-c2ccc(Cl)cc2)o1)NC(=O)c1ccccc1 the outcome was “inactive”.
